Data taken from PubChem BioAssay (EPA / NIEHS).
Results filed as inconclusive are left out. Active and inactive are the calls of the source. Rule for the calls, unless noted: active = hit-call score of the fitted dose curve at least 0.9, where 1 is the maximum; inconclusive = response in the unintended direction; inactive = score below 0.9.

Chain of Cytochrome P450 2C19 (Homo sapiens) (P33261 whole entry, looked up): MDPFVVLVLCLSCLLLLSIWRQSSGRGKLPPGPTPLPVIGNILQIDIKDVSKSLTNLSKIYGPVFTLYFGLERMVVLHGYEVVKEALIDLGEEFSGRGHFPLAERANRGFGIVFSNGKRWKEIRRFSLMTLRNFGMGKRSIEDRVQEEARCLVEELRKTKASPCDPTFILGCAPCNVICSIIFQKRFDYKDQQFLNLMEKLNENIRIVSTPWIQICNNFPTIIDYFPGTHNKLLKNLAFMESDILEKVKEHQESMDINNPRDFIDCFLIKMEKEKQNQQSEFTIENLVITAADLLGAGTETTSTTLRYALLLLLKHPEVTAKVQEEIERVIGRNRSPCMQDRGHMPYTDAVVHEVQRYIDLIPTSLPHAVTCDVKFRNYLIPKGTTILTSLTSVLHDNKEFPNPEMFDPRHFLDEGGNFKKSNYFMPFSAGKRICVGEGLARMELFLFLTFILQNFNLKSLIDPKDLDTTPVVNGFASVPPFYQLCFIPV

Read-out: sulfotransferase (SULT2A), SULT2A1 (gene 6822)
Assay: CLD_SULT2A_6hr: CellzDirect (CLD) Gene Expression Assay for sulfotransferase (SULT2A) at 6 hours (AID 2283669);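 note: hits raise transcript level above the DMSO vehicle baseline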
Settings: not given
In short: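 Primary human hepatocytes from two donor preparations were dosed daily with chemicals or 0.2% DMSO and harvested at 6 h. Transcript induction read by qNPA chemiluminescence, fitted for gain of signal relative to DMSO; morphology-based cytotoxicity annotated.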
With `Cc1nn(C)c(Oc2ccccc2)c1C=NOCc1ccc(C(=O)OC(C)(C)C)cc1` the outcome was “inactive”.
For `CCSC(=O)N(CC(C)C)CC(C)C`, the outcome was “inactive”.
With `CCN(CC)C(=O)c1cccc(C)c1` the outcome was “inactive”.
For `CCCOC(=O)NCCCN(C)C`, the outcome was “inactive”.
In the case of `O=C(O)C1(C(=O)Nc2ccc(Cl)cc2Cl)CC1`, the outcome is reported as “inactive”.
With `CCCCC(CC)COC(=O)c1ccccc1C(=O)O` (stereo not given) the outcome was “inactive”.
With `CCCCOC(=O)C(C)Oc1ccc(Oc2ccc(C(F)(F)F)cn2)cc1` (stereo not given) the outcome was “inactive”.
In the case of `C#CCOC(=O)[C@@H](C)Oc1ccc(Oc2ncc(Cl)cc2F)cc1`, the outcome is reported as “inactive”.
With `CCC(C)OC(=O)N1CCCCC1CCO` (stereo not given) the outcome was “inactive”.
In the case of `CCCOC(=O)c1ccc(C(=O)OCCC)nc1`, the outcome is reported as “inactive”.

Read-out: Cytochrome P450 (CYP24A1_1), CYP24A1 (gene 1591)
Assay: LTEA_HepaRG_CYP24A1_1: Life Technologies and Expression Analysis (LTEA) Assay for Cytochrome P450 (CYP24A1_1) using HepaRG (AID 2283671; active = hit-call score of the fitted dose curve at least 0.9, where 1 is the maximum; inactive = score below 0.9)
Settings: mRNA level, 48 h; actives raise or lower the signal
In short: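 Differentiated human HepaRG cells in serum-free induction medium, exposed 48 h in duplicate to eight half-log concentrations from 100 uM top, 0.5% DMSO. Transcript measured by TaqMan qRT-PCR, normalised to ACTB, GAPDH, POLR2A; bidirectional fitting versus DMSO.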
For `CCCCCCC(C)OC(=O)COc1nc(F)c(Cl)c(N)c1Cl` (stereo not given), the outcome was “inactive”.
In the case of `COCCO`, the outcome is reported as “inactive”.
With `O=C(O)c1ccccc1` the outcome was “inactive”.

Read-out: glucuronosyltransferase (UGT1A1), UGT1A1 (gene 54658)
Assay: CLD_UGT1A1_6hr: CellzDirect (CLD) Gene Expression Assay for glucuronosyltransferase (UGT1A1) at 6 hours (AID 2283672)
Settings: not given
In short: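 Primary human hepatocytes from two donor preparations, dosed with fresh solutions in 0.2% DMSO, harvested at 6 h. UGT1A1 mRNA measured by qNPA chemiluminescence; induction fitted upward versus DMSO.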
With `CCOC(=O)C(C)Oc1ccc(Oc2cnc3cc(Cl)ccc3n2)cc1` (stereo not given) the outcome was “inactive”.
With `OB(O)O` the outcome was “inactive”.
In the case of `CCSC(=O)N(CC(C)C)CC(C)C`, the outcome is reported as “inactive”.
In the case of `CCN(CC)C(=O)c1cccc(C)c1`, the outcome is reported as “inactive”.
With `CCCCCCC(C)OC(=O)COc1nc(F)c(Cl)c(N)c1Cl` (stereo not given) the outcome was “inactive”.
For `CCC(O)=C1C(=O)CC(C(=O)O)CC1=O` (stereo not given), the outcome was “inactive”.
For `CCCCC(CC)COC(=O)c1ccccc1C(=O)O` (stereo not given), the outcome was “inactive”.
In the case of `CCCCOC(=O)C(C)Oc1ccc(Oc2ccc(C(F)(F)F)cn2)cc1` (stereo not given), the outcome is reported as “inactive”.
With `c1ccc(Nc2ccccc2)cc1` the outcome was “inactive”.
For `C#CCOC(=O)[C@@H](C)Oc1ccc(Oc2ncc(Cl)cc2F)cc1`, the outcome was “inactive”.
With `COC(=O)c1ccccc1S(=O)(=O)NC(=O)Nc1nc(OC(F)F)cc(OC(F)F)n1` the outcome was “inactive”.
With `CCC(C)OC(=O)N1CCCCC1CCO` (stereo not given) the outcome was “inactive”.
In the case of `c1ccc2[nH]c(-c3cscn3)nc2c1`, the outcome is reported as “inactive”.

Read-out: xenobiotic metabolism (CYP1A1), CYP1A1 (gene 1543)
Assay: CLD_CYP1A1_24hr: CellzDirect (CLD) Gene Expression Assay for xenobiotic metabolism (CYP1A1) at 24 hours (AID 2283673);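 note: CYP1A1 mRNA level by quantitative nuclease protection with chemiluminescence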
Settings: not given
In short: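 Primary human hepatocytes dosed daily with fresh solutions in 0.2% DMSO vehicle. mRNA measured at 24 h by quantitative nuclease protection assay with chemiluminescence; gain-of-signal fit versus DMSO, with morphology-based cytotoxicity flags.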
For `Cc1nn(C)c(Oc2ccccc2)c1C=NOCc1ccc(C(=O)OC(C)(C)C)cc1`, the outcome was “inactive”.
In the case of `O=C(O)C1(C(=O)Nc2ccc(Cl)cc2Cl)CC1`, the outcome is reported as “inactive”.
With `CCCCCCC(C)OC(=O)COc1nc(F)c(Cl)c(N)c1Cl` (stereo not given) the outcome was “inactive”.
For `c1ccc(Nc2ccccc2)cc1`, the outcome was “inactive”.
With `COC(=O)c1ccccc1S(=O)(=O)NC(=O)Nc1nc(OC(F)F)cc(OC(F)F)n1` the AC50 was 0.0569 µM (active).
For `O=C(Nc1ccc([N+](=O)[O-])cc1Cl)c1cc(Cl)ccc1O`, the AC50 was 7.01 µM (active).
For `c1ccc2[nH]c(-c3cscn3)nc2c1`, the AC50 was 0.226 µM (active).

Read-out: ABC Transporter (ABCB11), ABCB11 (gene 8647)
Assay: CLD_ABCB11_24hr: CellzDirect (CLD) Gene Expression Assay for ABC Transporter (ABCB11) at 24 hours (AID 2283674; active = hit-call score of the fitted dose curve at least 0.9, where 1 is the maximum; inactive = score below 0.9)
Settings: not given
In short: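 Primary human hepatocytes were dosed daily for two days, with 0.2% DMSO vehicle. ABCB11 mRNA induction was measured at 24 hours by quantitative nuclease protection assay with chemiluminescence. Gain of signal was fitted relative to DMSO.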
With `CCOC(=O)C(C)Oc1ccc(Oc2cnc3cc(Cl)ccc3n2)cc1` (stereo not given) the outcome was “inactive”.
For `Cc1nn(C)c(Oc2ccccc2)c1C=NOCc1ccc(C(=O)OC(C)(C)C)cc1`, the AC50 was 36.8 µM (active).
With `OB(O)O` the outcome was “inactive”.
For `CCC(O)=C1C(=O)CC(C(=O)O)CC1=O` (stereo not given), the outcome was “inactive”.
For `COCCO`, the outcome was “inactive”.
For `c1ccc(Nc2ccccc2)cc1`, the outcome was “inactive”.
For `C#CCOC(=O)[C@@H](C)Oc1ccc(Oc2ncc(Cl)cc2F)cc1`, the outcome was “inactive”.
With `CCC(C)OC(=O)N1CCCCC1CCO` (stereo not given) the outcome was “inactive”.
In the case of `CCCOC(=O)c1ccc(C(=O)OCCC)nc1`, the outcome is reported as “inactive”.

Read-out: ABC Transporter (ABCB11), ABCB11 (gene 8647)
Assay: CLD_ABCB11_6hr: CellzDirect (CLD) Gene Expression Assay for ABC Transporter (ABCB11) at 6 hours (AID 2283675);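 note: hits raise ABCB11 mRNA level so AC50 marks induction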
Settings: not given
In short: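 Human primary hepatocytes (two donor preparations) given fresh chemical daily at multiple concentrations, vehicle 0.2% DMSO. ABCB11 mRNA induction measured 6 h after dosing by qNPA chemiluminescence versus DMSO; cytotoxicity annotated from morphology.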
In the case of `OB(O)O`, the outcome is reported as “inactive”.
For `CCSC(=O)N(CC(C)C)CC(C)C`, the outcome was “inactive”.
For `CCCOC(=O)NCCCN(C)C`, the outcome was “inactive”.
With `CCC(O)=C1C(=O)CC(C(=O)O)CC1=O` (stereo not given) the outcome was “inactive”.
In the case of `CCCCC(CC)COC(=O)c1ccccc1C(=O)O` (stereo not given), the outcome is reported as “inactive”.
In the case of `CCCCOC(=O)C(C)Oc1ccc(Oc2ccc(C(F)(F)F)cn2)cc1` (stereo not given), the outcome is reported as “inactive”.
In the case of `c1ccc(Nc2ccccc2)cc1`, the outcome is reported as “inactive”.
With `C#CCOC(=O)[C@@H](C)Oc1ccc(Oc2ncc(Cl)cc2F)cc1` the outcome was “inactive”.
With `COC(=O)c1ccccc1S(=O)(=O)NC(=O)Nc1nc(OC(F)F)cc(OC(F)F)n1` the outcome was “inactive”.
In the case of `O=C(Nc1ccc([N+](=O)[O-])cc1Cl)c1cc(Cl)ccc1O`, the outcome is reported as “inactive”.
For `CCC(C)OC(=O)N1CCCCC1CCO` (stereo not given), the outcome was “inactive”.
For `CCCOC(=O)c1ccc(C(=O)OCCC)nc1`, the outcome was “inactive”.

Read-out: Cytochrome P450 2C19 (Homo sapiens) (UniProt P33261)
Assay: CLD_CYP2C19_6hr: CellzDirect (CLD) Gene Expression Assay for xenobiotic metabolism (CYP2C19) at 6 hours (AID 2283678)
Settings: not given
In short: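 Primary human hepatocytes from two donor preparations were dosed daily, with 0.2% DMSO as vehicle, and harvested 6 h after dosing. CYP2C19 mRNA induction was measured by qNPA chemiluminescence and fitted as gain of signal against DMSO.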
With `OB(O)O` the outcome was “inactive”.
In the case of `CCCOC(=O)NCCCN(C)C`, the outcome is reported as “inactive”.
In the case of `O=C(O)C1(C(=O)Nc2ccc(Cl)cc2Cl)CC1`, the outcome is reported as “inactive”.
For `CCCCCCC(C)OC(=O)COc1nc(F)c(Cl)c(N)c1Cl` (stereo not given), the outcome was “inactive”.
With `COCCO` the outcome was “inactive”.
In the case of `CCCCC(CC)COC(=O)c1ccccc1C(=O)O` (stereo not given), the outcome is reported as “inactive”.
In the case of `c1ccc(Nc2ccccc2)cc1`, the outcome is reported as “inactive”.
In the case of `C#CCOC(=O)[C@@H](C)Oc1ccc(Oc2ncc(Cl)cc2F)cc1`, the outcome is reported as “inactive”.
For `COC(=O)c1ccccc1S(=O)(=O)NC(=O)Nc1nc(OC(F)F)cc(OC(F)F)n1`, the outcome was “inactive”.
In the case of `CCC(C)OC(=O)N1CCCCC1CCO` (stereo not given), the outcome is reported as “inactive”.
With `c1ccc2[nH]c(-c3cscn3)nc2c1` the outcome was “inactive”.
For `CCCOC(=O)c1ccc(C(=O)OCCC)nc1`, the outcome was “inactive”.

System: not listed separately
Assay: CCTE_Padilla_ZF_144hpf_TERATOSCORE: (Legacy) CCTE's 144 Hour Post-fertilization zebrafish Assay Teratoscore, Padilla Lab (AID 2283679; active = hit-call score of the fitted dose curve at least 0.9, where 1 is the maximum; inactive = score below 0.9;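 for AC50: zebrafish embryos with chorions exposed by immersion from 6-8 hpf to 5 dpf with daily renewal; teratogenicity score from eye scoring of death hatching and malformations at 144 hpf; higher score means more developmental defects relative to DMSO baseline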)
Settings: not given
In short: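 Larvae scored by eye at 144 hpf for death, hatching and malformations after a day in clean Hanks'. Before that, daily-renewed exposure at 80 uM (0.4% DMSO, 26C) from roughly 6-8 hpf through 5 dpf, 4 embryos per chemical.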
In the case of `CCOC(=O)C(C)Oc1ccc(Oc2cnc3cc(Cl)ccc3n2)cc1` (stereo not given), the AC50 is reported as 1.7 µM (active).
With `N[C@@H](Cc1cc(I)c(Oc2ccc(O)c(I)c2)c(I)c1)C(=O)O` the AC50 was 0.331 µM (active).
With `Cc1nn(C)c(Oc2ccccc2)c1C=NOCc1ccc(C(=O)OC(C)(C)C)cc1` the AC50 was 0.213 µM (active).
With `OB(O)O` the outcome was “inactive”.
In the case of `O=C(c1ccc(O)cc1O)c1ccc(O)cc1O`, the AC50 is reported as 95.2 µM (active).
With `O=C(c1ccccc1)C1CCCCC1` the outcome was “inactive”.
For `CCSC(=O)N(CC(C)C)CC(C)C`, the outcome was “inactive”.
For `CCN(CC)C(=O)c1cccc(C)c1`, the outcome was “inactive”.
With `C#C[C@]1(O)CC[C@H]2[C@@H]3CCC4=CC(=O)CC[C@@H]4[C@H]3CC[C@@]21CC` the outcome was “inactive”.
For `CCOC(=O)c1ccc(O)cc1`, the AC50 was 62.6 µM (active).
In the case of `CCCOC(=O)NCCCN(C)C`, the outcome is reported as “inactive”.
With `O=C(O)C1(C(=O)Nc2ccc(Cl)cc2Cl)CC1` the AC50 was 22.7 µM (active).
In the case of `CCCCCCC(C)OC(=O)COc1nc(F)c(Cl)c(N)c1Cl` (stereo not given), the AC50 is reported as 46.9 µM (active).
In the case of `CCC(O)=C1C(=O)CC(C(=O)O)CC1=O` (stereo not given), the outcome is reported as “inactive”.
With `CC(=O)S[C@@H]1CC2=CC(=O)CC[C@]2(C)[C@H]2CC[C@@]3(C)[C@@H](CC[C@@]34CCC(=O)O4)[C@H]12` the AC50 was 38.3 µM (active).
With `COCCO` the outcome was “inactive”.
In the case of `CCCCC(CC)COC(=O)c1ccccc1C(=O)O` (stereo not given), the AC50 is reported as 0.608 µM (active).
With `CCCCOC(=O)C(C)Oc1ccc(Oc2ccc(C(F)(F)F)cn2)cc1` (stereo not given) the AC50 was 16.1 µM (active).
In the case of `C[C@]12C[C@H](O)[C@H]3[C@@H](CCC4=CC(=O)CC[C@@]43C)[C@@H]1CC[C@@H]2C(=O)CO`, the outcome is reported as “inactive”.
For `c1ccc(Nc2ccccc2)cc1`, the AC50 was 64 µM (active).
For `C#CCOC(=O)[C@@H](C)Oc1ccc(Oc2ncc(Cl)cc2F)cc1`, the AC50 was 0.593 µM (active).
For `COC(=O)c1ccccc1S(=O)(=O)NC(=O)Nc1nc(OC(F)F)cc(OC(F)F)n1`, the AC50 was 3.02 µM (active).
In the case of `O=C(Nc1ccc([N+](=O)[O-])cc1Cl)c1cc(Cl)ccc1O`, the AC50 is reported as 1.65 µM (active).
With `CCC(C)OC(=O)N1CCCCC1CCO` (stereo not given) the outcome was “inactive”.
In the case of `CC(C)CCCCCCc1ccc(O)cc1`, the AC50 is reported as 8.06 µM (active).
For `c1ccc2[nH]c(-c3cscn3)nc2c1`, the AC50 was 52.8 µM (active).
For `CC(=O)[C@H]1CC[C@H]2[C@@H]3CCC4=CC(=O)CC[C@]4(C)[C@H]3CC[C@]12C`, the AC50 was 8.03 µM (active).
With `C[C@]12CC[C@@H]3c4ccc(O)cc4C[C@@H](CCCCCCCCCS(=O)CCCC(F)(F)C(F)(F)F)[C@H]3[C@@H]1CC[C@@H]2O` (stereo not given in full) the outcome was “inactive”.
In the case of `CCCOC(=O)c1ccc(C(=O)OCCC)nc1`, the AC50 is reported as 1.7 µM (active).
